# This excerpt belongs to a sample that is enriched for hits.
# RE007 growth inh: less growth of the S. pombe RE007 Vpr strain; 0.21% of 360,000 active; Potency, µM (titrated, usually from 92.2 µM), hits mostly inhibitors; S. pombe RE007 Vpr strain, BacTiter-Glo ATP luminescence, 24 h; active = well fitted falling curve with a large enough effect; inconclusive = small, poorly fitted or top-dose-only effect; inactive = no such curve, though single readings can be large or run the other way; also: nearly all actives have a fitted effect of over 50% in size
#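 Fission yeast strain RE007, carrying one chromosomally integrated HIV-1 vpr copy, was seeded at OD 0.01 in PMG+AL medium with 23 nL pinned compound. After 24 h at 30 °C and 99% humidity, viability was read by BacTiter-Glo luminescence.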
# Shiga inhibitor: inhibitors of Shiga toxin in Vero cells; 9.2% of 290,000 active; AID 2315; Vero cells, Shiga toxin protein synthesis inhibition reporter; inhibition, % at 38.7 µM; in the data active = inhibition mostly above about 28%, no sharp cut-off; inactive = mostly below about 43%
# Cycloheximide cs: counter-screen for Shiga toxin inhibitors: cycloheximide protein synthesis inhibition; AID 2314; cell reporter, cycloheximide protein synthesis inhibition counterscreen; max response, %; 12% of 300,000 active; in the data active = max response mostly above about 13%, no sharp cut-off; inactive = mostly below about 14%; also: read at 38.3 µM for the half of the compounds with a filed dose
# LmPK inh: inhibitors of Leishmania mexicana pyruvate kinase | Q27686 | purified LmPK, Kinase-Glo ATP luminescence, 1 h | Potency, µM (series often up to 57.5 µM), actives largely listed as inhibitors | 0.37% of 290,000 active
# Target sequence (Q27686 whole entry, looked up): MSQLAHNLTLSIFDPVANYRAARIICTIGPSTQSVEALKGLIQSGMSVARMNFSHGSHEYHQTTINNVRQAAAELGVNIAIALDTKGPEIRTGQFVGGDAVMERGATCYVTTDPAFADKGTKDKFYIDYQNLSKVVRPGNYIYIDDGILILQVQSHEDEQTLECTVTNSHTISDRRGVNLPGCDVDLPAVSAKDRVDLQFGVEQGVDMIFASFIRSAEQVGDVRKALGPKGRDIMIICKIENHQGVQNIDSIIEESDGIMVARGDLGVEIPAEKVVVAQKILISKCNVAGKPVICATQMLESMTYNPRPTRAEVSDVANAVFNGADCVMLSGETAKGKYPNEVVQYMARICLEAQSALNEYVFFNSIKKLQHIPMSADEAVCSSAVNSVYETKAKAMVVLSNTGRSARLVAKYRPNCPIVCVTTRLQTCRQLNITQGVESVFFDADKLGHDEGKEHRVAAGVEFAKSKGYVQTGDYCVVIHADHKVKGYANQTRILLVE
#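 Kinase-Glo luminescence read after 1 h RT reaction of 0.1 nM LmPK with 0.5 mM PEP and 0.1 mM ADP. Activity scaled between uninhibited and enzyme-free controls.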
# TbPYK inhibitor: inhibitors of Trypanosoma brucei pyruvate kinase; 0.12% of 410,000 active; TbPYK enzyme, Kinase-Glo Plus ATP luminescence, 45 min; Q57TT1; Potency, µM (series often up to 76.8 µM), hits mostly inhibitors; AID 624173; also: nearly all actives have a fitted effect of over 50% in size
#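 T. brucei PYK with substrate was exposed to pin-transferred compounds across a concentration series, then started with 130 uM ADP (final). After 45 min at room temperature, Kinase-Glo Plus luminescence was read, normalized and curve-fitted.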
# Giardia FBPA inh: blocks Giardia fructose-bisphosphate aldolase activity. purified Giardia FBPA. Potency, µM (series often up to 59.6 µM), usual class: inhibitors. AID 2451. 0.71% of 290,000 active; also: nearly all actives have a fitted effect of over 55% in size
#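 Giardia FBPA (40 nM reagent) was preincubated 10 min at RT with compound (up to 57.5 uM final), then substrate plus GAPDH/TPI/NAD/arsenate coupling system with diaphorase/resazurin was added; resorufin fluorescence (525/598 nm) was read after 20 min.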
# Hits are given with their value; - = inactive; ? = inconclusive; . = no result given; [ ] = another dose, or the depositor's remark. Unless noted, calls follow the shape of the dose curve; as a rule, active = well fitted curve in the direction sought with a large enough effect; inconclusive = small, poorly fitted or top-dose-only effect, or another doubt; inactive = no such curve, though single readings can be large; an effect the other way counts as inactive or inconclusive.
SMILES,RE007 growth inh,Shiga inhibitor,Cycloheximide cs,LmPK inh,TbPYK inhibitor,Giardia FBPA inh
CC(C)Oc1ccc(CNC(=O)c2cnc3sc(N4CCCCCC4)nn3c2=O)cc1,.,.,.,.,-,.
COc1ccc2oc(=O)c(C(=O)OCc3ccccc3)cc2c1,-,-,23,-,-,-
CSc1cnc2c(=O)n(C)c(=O)[nH]c2n1,-,-,-,-,-,-
Cc1noc(C)c1-c1nc(NCc2cccs2)c2ccccc2n1,.,.,.,.,.,-
COc1ccc2c(c1)c1c(c(=O)n(Cc3ccccc3)c(=O)n1Cc1cccc(Cl)c1)n2C,.,.,.,.,-,.
C/C(=N\NC(=O)c1ccccc1[N+](=O)[O-])c1ccc(Br)s1,-,-,-,-,-,-
Cc1nnc(C)c2c(C)n(Cc3ccc4c(c3)OCO4)c(C)c12,-,-,-,-,-,-
COc1ccccc1N1CCN(c2nc3c(S(=O)(=O)c4ccc(C)c(C)c4)nnn3c3ccc(Cl)cc23)CC1,.,.,.,.,-,.
CCN(CC)S(=O)(=O)c1cc(C(=O)NC2CCCCC2)ccc1C,-,104,42,-,-,-
O=C(Nc1ccc(-c2nc3cccnc3s2)cc1)c1cccnc1Cl,-,57,66,-,-,-
COc1cc(-n2c(C)nc3cccnc32)c(Cl)cc1C(=O)O,-,-,20,-,-,-
Cc1ccc(C)c(-c2nc(Cn3c(=O)cc(-c4ccccc4)c4c(C)nn(C)c43)c(C)o2)c1,.,.,.,.,-,.
Cc1nc2oc3ccc(F)cc3c(=O)c2cc1C(=O)NC(C)(C)C,-,128,41,-,-,-
Cc1nc2scc(-c3ccccc3)c2c(=O)n1N=C1C=CC(=O)C=C1,-,49,25,-,4µM,-
Cc1cc(C(=O)COC(=O)c2cccnc2Cl)c(C)n1CC1CCCO1 (configuration not stated),-,-,-,25.1µM,-,-
CCOC(=O)c1c(C)[nH]c(C(=O)C(C)OC(=O)c2cccc(OCc3c(C)noc3C)c2)c1C (configuration not stated),-,-,17,-,-,-
CC[C@H](C)[C@H](NC(=O)[C@H](Cc1ccc(O)cc1)NC(=O)[C@@H]1CCCN1C(=O)[C@@H](N)CCCN=C(N)N)C(=O)N[C@@H](CC(C)C)C(=O)O,.,-,-,.,.,-
O=C(CSc1nc2ccccc2[nH]1)c1ccccc1F,-,92,40,-,-,-
Cn1ccnc1SCC(=O)Nc1cccc(C(F)(F)F)c1,-,-,-,-,-,-
Cc1ccc(C)c(N2CCN(C(=O)c3cccn3-c3nnc(N4CCCCC4)s3)CC2)c1,.,.,.,.,-[15.4 µM],.
Cc1ccc(CNC(=O)CCCN2C(=O)c3cccnc3Oc3ccc(Cl)cc32)cc1,.,.,.,.,-[15.4 µM],.
O=S(=O)(NCc1nc2cccnc2n1Cc1ccccc1Cl)c1ccc2c(c1)CCCC2,.,.,.,.,-,.
O=C(NC(=S)NCC1CCCO1)c1cccs1 (configuration not stated),.,-,12,-,-,-
Cc1ccc(Nc2nc3ccccc3o2)cc1F,?,-,38,?,?,-
O=C(NCCC1=CCCCC1)c1cc2ccccc2oc1=O,-,67,19,-,-,-
SMILES,RE007 growth inh,Shiga inhibitor,Cycloheximide cs,LmPK inh,TbPYK inhibitor,Giardia FBPA inh
CC1CCCCN1C(=O)CSc1nc2ccccc2nc1Cc1ccccc1 (configuration not stated),.,.,.,.,-,.
COc1ccc(/C=N/NC(=S)Nc2cccc(C(=O)O)c2)cc1OC,-,-,16,-,-,-
C=CCOC(=O)C1=C(C)NC(=O)NC1c1ccc2c(c1)OCO2 (configuration not stated),-,-,-,-,-,-
Cc1cccc(OCCCC(=O)N2CCCc3ccccc32)c1C,-,-,27.8,-,-,-
O=c1[nH]c(=O)n(-c2ccccc2F)c(O)c1/C=C1\C=Nc2ccccc21,.,-,6.6,-,-,-
Cc1cc(C)c2nc(N(CCCN(C)C)C(=O)c3ccc4c(c3)CCCC4)sc2c1,-,.,.,.,-,.
O=C(Nc1ccccc1)c1nccn1Cc1ccc(F)cc1,-,64,28,-,-,-
CCc1ccccc1NC(=O)N1CC(C)Sc2ccccc21 (configuration not stated),.,.,.,.,-[15.4 µM],.
Cc1c(Cl)c(C(=O)NNC(=S)Nc2ccc(F)cc2)nn1C,-,178.5,33.7,-,-,-
COc1ccccc1NC(=S)NNC(=O)c1ccccc1Br,-,88,27,-,-,-
FC(F)(F)c1ccccc1-c1cc(N2CCNCC2)ncn1,.,.,.,.,.,-
COc1ccc(N=Nc2[nH]c3ccc(C)cc3c2O)cc1,-,35,22,-,-,-
COc1ccc2oc(C(=O)OCC(=O)N3CCCC3=O)c(C)c2c1,?,.,.,.,-,.
O=C(COc1ccccc1Cl)c1ccc[nH]1,-,-,30,-,-,-
COc1ccc(NC(=O)c2ccc3c(c2)n(C)c(=O)n3C)cc1,-,-,-,-,-,-
Cc1ccc(C2Nc3ccccc3-n3c(-c4ccccc4)c4c(=O)n(C)c(=O)n(C)c4c32)o1 (configuration not stated),.,.,.,.,-,.
CCOc1ccc(-n2c(C)nc(O)c2N=Nc2ccccc2)cc1,-,-,17,-,-,-
CN(C)c1cccc(C(=O)NCc2ccc(Cl)cc2)c1,-,71.4,27.4,-,-,-
O=C(NNC(=S)Nc1cccc(Cl)c1)c1ccccc1,-,42,27,-,-,.
CCOC(=O)N/N=C(\CCC(=O)O)c1cccs1,-,35,17,-,-,-
C[C@H]1Cc2c(COc3ccccc3)nc3c(c2CO1)CN(C(=O)C1CCCCC1)CC3,.,.,.,-[11.5 µM],.,-[12.9 µM]
Cc1nc(SCC(=O)Nc2ccc(Cl)cc2C(F)(F)F)[nH]c(=O)c1Cc1ccccc1,.,.,.,.,-,.
O=C(c1cc2c(=O)oc3ccccc3c2s1)N1CCOCC1,-,-,31,-,-,-
O=C(Nc1ccc2c(c1)CCC2)c1cccc(OC(F)F)c1,-,.,.,.,-,.
